Molecules are shown by their SMILES. Calls of active or inactive are those of the source. Rule for the calls: active = hit-call score of the fitted dose curve at least 0.9, where 1 is the maximum; inactive = score below 0.9.

Assay [1] can be described thus: ATG_CRE_CIS: Attagene CIS-FACTORIAL HepG2 Assay for human cAMP Responsive Element (CRE) binding protein 3 (AID 2282926). The following applies: HepG2 CRE cis-reporter, Attagene multiplexed mRNA; actives raise or lower the signal. The essentials: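 Multiplexed transcription-unit reporters transfected into HepG2; 24 h dosing; RT-PCR/capillary electrophoresis fluorescence read-out; bidirectional fit vs DMSO.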

Assay [2] addresses CCAAT/enhancer-binding protein beta (Homo sapiens) (UniProt P17676). Put plainly: ATG_C_EBP_CIS: Attagene CIS-FACTORIAL HepG2 Assay for human CCAAT/Enhancer Binding Protein (C/EBP) beta (AID 2282927). To be noted: HepG2 Attagene cis-factorial transcription factor reporter; actives raise or lower the signal. The essentials:
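Following a 24 h incubation with test chemical, transfected HepG2 cells yielded RNA whose reporter transcripts were quantified by RT-PCR and fluorescent capillary electrophoresis, with DMSO serving as baseline for bidirectional fitting.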

Assay [3] is described as follows: ATG_CMV_CIS: Attagene CIS-FACTORIAL HepG2 Assay for human CMV (Internal Marker) (AID 2282928).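 Note: endpoint acts as a background internal control marker rather than a target.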 The following applies: HepG2 CMV promoter reporter, transcription factor profiling; actives raise or lower the signal. The essentials: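 HepG2 cells transiently transfected with multiple cis-regulated reporter units; 24 h compound exposure. Reporter mRNA quantified by RT-PCR, 6-FAM primer-extension labeling, HpaI digestion and capillary electrophoresis; bidirectional fitting against DMSO baseline.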

A short description of assay [4]: ATG_DR4_LXR_CIS: Attagene CIS-FACTORIAL HepG2 Assay for human Liver X Receptor (LXR), DR4 submotif (AID 2282929). The following applies: HepG2 Attagene DR4 cis-reporter, mRNA transcription; actives raise or lower the signal. The essentials:
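Transiently transfected HepG2 liver cells; cis-regulated reporters; 24 h dosing. RT-PCR plus CE read-out of reporter mRNA. DMSO baseline, bidirectional curve fitting.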

Sequence of CCAAT/enhancer-binding protein beta (Homo sapiens) (P17676 whole entry, looked up): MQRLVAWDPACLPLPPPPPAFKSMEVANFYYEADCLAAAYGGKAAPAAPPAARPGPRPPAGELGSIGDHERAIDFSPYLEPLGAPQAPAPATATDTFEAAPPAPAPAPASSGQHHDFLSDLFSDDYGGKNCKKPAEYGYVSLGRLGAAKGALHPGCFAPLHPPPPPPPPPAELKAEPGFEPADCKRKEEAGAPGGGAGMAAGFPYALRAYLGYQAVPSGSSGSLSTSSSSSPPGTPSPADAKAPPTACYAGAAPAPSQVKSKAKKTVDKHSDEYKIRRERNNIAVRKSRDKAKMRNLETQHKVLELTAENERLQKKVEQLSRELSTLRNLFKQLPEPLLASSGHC

As to `CC(=O)C(Cl)C(=O)N(C)C` (stereo not given), the result in assay [1], in assay [2], in assay [3] and in assay [4] was inactive.

As to `C=C(C)C#N`, the outcome in assay [1], in assay [2], in assay [3] and in assay [4] was inactive.

Take `C=CCc1ccc(OC)cc1`: the molecule was classed as inactive in assay [1], in assay [2], in assay [3] and in assay [4].

Regarding `CC(C)(c1ccc(OCC2CO2)cc1)c1ccc(OCC2CO2)cc1` (stereo not given), the AC50 is 36 µM (active) in assay [1], 51.6 µM (active) in assay [2], 49.2 µM (active) in assay [3] and 25.9 µM (active) in assay [4].

Consider `O=P(O)(O)CN(CP(=O)(O)O)CP(=O)(O)O`, for which the outcome in assay [1], in assay [2], in assay [3] and in assay [4] was inactive.

For the molecule `N#Cc1ccccn1`, the call in assay [1], in assay [2], in assay [3] and in assay [4] was inactive.

On to `CCCCOCCOC(C)=O`, for which the call in assay [1], in assay [2], in assay [3] and in assay [4] was inactive.

As to `CCC[CH2][Sn]([Cl])([Cl])[Cl]`, the molecule was classed as inactive in assay [1], in assay [2], in assay [3] and in assay [4].

For `COP(=O)(OC)OC`, the molecule was classed as inactive in assay [1], in assay [2], in assay [3] and in assay [4].

Take `CC(C)c1ccc(CO)cc1`: the call in assay [1], in assay [2], in assay [3] and in assay [4] was inactive.

With `N#CCCO`, the result in assay [1], in assay [2], in assay [3] and in assay [4] was inactive.

In the case of `CCc1ccccc1N`, the outcome in assay [1], in assay [2], in assay [3] and in assay [4] was inactive.

Consider `COc1cc(OC)nc(NC(=O)NS(=O)(=O)c2ncccc2C(=O)N(C)C)n1`, for which the molecule was called inactive in assay [1], in assay [2], in assay [3] and in assay [4].

On to `O=C(CCl)CCl`, for which the values for the AC50 in assay [1], in assay [3] and in assay [4] were 24.7 µM (active), 54 µM (active) and 23.3 µM (active), respectively. In addition, the outcome in assay [2] was inactive.

As for `Nc1ccc(N=Nc2ccc(-c3ccc(N=Nc4c(S(=O)(=O)O)cc5cc(S(=O)(=O)O)c(N=Nc6ccccc6)c(O)c5c4N)cc3)cc2)c(N)c1`, the result in assay [1], in assay [2], in assay [3] and in assay [4] was inactive.

`O=Cc1cccc(Oc2ccccc2)c1`: the molecule was classed as inactive in assay [1], in assay [2], in assay [3] and in assay [4].

Take `O=C(NCO)NCO`: the call in assay [1], in assay [2], in assay [3] and in assay [4] was inactive.

Consider `O=C/C=C/c1ccccc1`, for which the result in assay [1], in assay [2], in assay [3] and in assay [4] was inactive.

With `N#CN=C(N)N`, the molecule was classed as inactive in assay [1], in assay [2], in assay [3] and in assay [4].

On to `CCC(=O)c1ccccc1`, for which the molecule was called inactive in assay [1], in assay [2], in assay [3] and in assay [4].

For the molecule `Nc1ccc(Cl)cc1C(=O)c1ccccc1`, the molecule was called inactive in assay [1], in assay [2] and in assay [3]. In addition, the AC50 in assay [4] was 49.5 µM (active).

Regarding `CC(=O)C=C(C)C`, the outcome in assay [1], in assay [2], in assay [3] and in assay [4] was inactive.

As to `c1cc[c]([Hg][c]2ccccc2)cc1`, the half-maximal activity concentration (AC50) was 22.6 µM (active) in assay [1] and 21.3 µM (active) in assay [2]. Besides, the molecule was called inactive in assay [3] and in assay [4].

Consider `Cc1ccc(N)cc1Cl`, for which the outcome in assay [1], in assay [2], in assay [3] and in assay [4] was inactive.

Regarding `ClCc1cccnc1`, the AC50 in assay [1] was 57 µM (active). In addition, the result in assay [2], in assay [3] and in assay [4] was inactive.

For the molecule `Cl/C=C/Cl`, the molecule was classed as inactive in assay [1], in assay [2], in assay [3] and in assay [4].

Regarding `O=[N+]([O-])c1ccc2c3c(cccc13)CC2`, the molecule was classed as inactive in assay [1], in assay [2], in assay [3] and in assay [4].

In the case of `CC1(C)CCC(Cc2ccc(Cl)cc2)C1(O)Cn1cncn1` (stereo not given), the molecule was classed as inactive in assay [1], in assay [2] and in assay [3]. Further, the AC50 in assay [4] is 56.7 µM (active).

As for `CNC(=O)O/N=C/C(C)(C)S(C)=O` (stereo not given), the outcome in assay [1], in assay [2] and in assay [3] was inactive. In assay [4], the AC50 was 99.5 µM (active).

Take `Nc1ncc([N+](=O)[O-])s1`: the result in assay [1], in assay [2], in assay [3] and in assay [4] was inactive.

Take `OCc1ccco1`: the call in assay [1], in assay [2], in assay [3] and in assay [4] was inactive.

For the molecule `COP(=S)(OC)Oc1ccc(S(=O)(=O)N(C)C)cc1`, the result in assay [1], in assay [2], in assay [3] and in assay [4] was inactive.

`C1CCC(NC2CCCCC2)CC1`: the molecule was classed as inactive in assay [1], in assay [2], in assay [3] and in assay [4].

In the case of `Cc1ccccc1C(=O)Nc1cccc(OC(C)C)c1`, the call in assay [1] and in assay [2] was inactive. For the same molecule, the results for the AC50 in assay [3] and in assay [4] were 61.9 µM (active) and 158 µM (active), respectively.

For `COc1ccccc1OC`, the call in assay [1], in assay [2], in assay [3] and in assay [4] was inactive.
